# Compound activity (PubChem BioAssay)
# In the library only some 8.1% were active in any assay of this set; here they are far more common.
# ClpP mod: qHTS Assay for Activators of ClpP | ATP-dependent Clp protease proteolytic subunit (Bacillus subtilis (strain 168)), P80244 | purified B. subtilis ClpP, FRET peptide cleavage, 20 min | Potency, µM (top dose mostly 57.5 µM), for inactives: at the top dose activity change, negative = active | actives 1.9% (n = 340,000) | AID 651965, 2013; active = well fitted falling curve with a large enough effect; inconclusive = small, poorly fitted or top-dose-only effect; inactive = no such curve, though single readings can be large or run the other way; also: the source files actives as falling curves though it sought activators and does not explain the sign; nearly all actives have a fitted effect of over 65% in size
#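 ClpP 10 microg/mL final, pH 8 Tris/KCl buffer with BSA, glycerol, Tween-20; compound pinned in; FRET-FV substrate; RT 20 min; Ex320/Em430; ΔFRET vs ADEP 5.8 microM, DMSO, no enzyme.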
# Epigenetic reg: Quantitative High-Throughput Screen for Regulators of Epigenetic Control | murine LDR cells, GFP reporter derepression, 30 h | Potency, µM (doses to about 53.9 µM), for inactives: at the top dose GFP activation, hits mostly activators | actives 0.2% (n = 280,000); also: % of control where 0% means no effect; nearly all actives have a fitted effect of over 60% in size
#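 Derepression of a silenced CMV-GFP reporter in murine LDR cells is scored by enumerating GFP-positive cells with a laser-scanning microplate cytometer after 30 hours of treatment at 37 C.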
# Gal4-VP16 FLuc: VP16 counterscreen qHTS for inhibitors of ROR gamma transcriptional activity; Drosophila S2 Gal4-VP16 UAS-luciferase, luminescence, 20 h; AID 2546, 2010; actives 3.5% (n = 310,000); Potency, µM (doses to about 53.6 µM), for the others: at the highest dose activity, negative = inhibition, hits mostly inhibitors;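 also: Gal4-VP16 expression switched on by copper sulfate through the metallothionein promoter; % is scaled to controls: 0 for no effect and ±100 for the full control effect; nearly all actives have a fitted effect of over 50% in size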
# RORgamma inh: qHTS for inhibitors of ROR gamma transcriptional activity; actives 5.4% (n = 310,000); Potency, µM (highest dose often 53.6 µM), for the others: top-dose activity change, negative = inhibition, hits mostly inhibitors; AID 2551, 2010; Drosophila S2 Gal4-RORgamma UAS-luciferase reporter, 20 h; Nuclear receptor ROR-gamma (Mus musculus), P51450; also: % is scaled to controls: 0 for no effect and ±100 for the full control effect; nearly all actives have a fitted effect of over 60% in size
#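 Drosophila Schneider cells stably carrying a metallothionein-driven Gal4 DBD–ROR gamma fusion and a UAS-Photinus luciferase reporter were exposed to compound for 1 hr, then induced with copper sulfate (700 uM final) for 20 hr at ambient temperature before luminescence reading.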
# Sfp PPTase inh: qHTS Assay for Inhibitors of Bacillus subtilis Sfp phosphopantetheinyl transferase (PPTase) | 4'-phosphopantetheinyl transferase ffp (Bacillus subtilis), Q9F4F7 | Biochemical Sfp PPTase activity, qHTS | Potency, µM, for inactives: largest response in the series, negative = inhibition, usual class: inhibitors | actives 3.5% (n = 310,000);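 also: the enzyme is Sfp with the accession as filed and its product quenches rhodamine fluorescence; 0% = enzyme reaction without inhibitor and -100% = no enzyme wells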
#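 With Hepes-Na pH 7.6 buffer containing 10 mM MgCl2, Sfp (15 nM) modified BHQ-2-YbbR (12.5 uM) using rhodamine-CoA (5 uM). Two reads 30 minutes apart at 525/598 nm yielded each well's rate.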
# PINK1 modulator: A Quantitative High throughput Screen to Identify Chemical Modulators of PINK1 Expression; PINK1 immunofluorescence, high-content cytometry, 24 h; Potency, µM (doses to about 76.6 µM), for the others: at the top dose activation (PINK1 increase), most hits filed as activators; actives 0.2% (n = 410,000); active = well fitted activation curve with a large enough effect; inconclusive = small, poorly fitted or top-dose-only effect; cell line not stated here; also: % of control where 0% means no effect; nearly all actives have a fitted effect of over 65% in size
#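 Readout is PINK1 immunofluorescence, quantified alongside mitochondrial, cell and nuclear markers by laser-scanning microplate cytometry. Cells from a stable line were exposed to compound titrations (5 concentrations) for 24 hours, with CCCP controls.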
# An asterisk follows results filed as active; u = inconclusive; x = no result shown; [ ] = remark or other dose. Unless noted, calls follow the shape of the dose curve; as a rule, active = well fitted curve in the direction sought with a large enough effect; inconclusive = small, poorly fitted or top-dose-only effect, or another doubt; inactive = no such curve, though single readings can be large; an effect the other way counts as inactive or inconclusive. Potency is read from the fitted curve at half-maximal effect.
SMILES,ClpP mod,Epigenetic reg,Gal4-VP16 FLuc,RORgamma inh,Sfp PPTase inh,PINK1 modulator
CCCN1C(=O)c2ccc(C(=O)Nc3nccs3)cc2C1=O,0.2%,0.9%,u,10µM*,-4.2%,4.3%
O=C(c1ccccc1)c1ccccc1N1C(=O)C=CC1=O,-0.7%,2.9%,7.08µM*,5.01µM*,1.26µM*,-3.4%
O=C(OCC(=O)c1c[nH]c2ccccc12)c1cc2ccccc2cc1O,20µM*,10.1%,0.0%,19.5%,10.1%,u
COC(=O)C1(C)CCc2cc(OC)ccc2C1=O (stereo not drawn),-1.2%,-1.3%,12.7%,-6.9%,21.1%,0.9%
COc1ccc(NC(=S)N/N=C2/CCCc3c(C)cc(C)cc32)cc1,-0.9%,-0.8%,u,2.82µM*,25.6%,10.1%
COc1ccc(-c2csc(NCc3ccco3)n2)cc1C,0.6%,-1.0%,-24.8%,u,-4.4%,-0.9%
Cc1ccc2nc(-c3ccc(NC(=O)CCS(=O)(=O)c4ccccc4)cc3)sc2c1,x,0.0%,7.94µM*,1.12µM*,-3.5%,3.9%
C[C@H](NC(=O)NCc1ccc(F)cc1)C(=O)O,-1.9%,-7.3%,-8.2%,3.3%,22.5%,-0.2%
CC1(C)CC(N2CCN(CCO)CC2)=CC(=S)N1,1.6%,-1.3%,3.2%,7.1%,50.1µM*,2.4%
Fc1ccc(-n2cc(-c3ccccc3)c3c(=S)nc[nH]c32)cc1,x,x,1µM*,1.26µM*,14.4%,6.3%
O=C(NC(=S)N1CCN(c2c(Cl)cccc2[N+](=O)[O-])CC1)c1cccs1,-2.4%,-1.3%,0.159µM*,0.282µM*,-5.0%,-0.1%
CCOc1ccc(OCC)c(NC(=O)CCc2nc3cccnc3n2-c2ccccc2)c1,1.1%,2.2%,x,x,x,1.2%
COCCn1c(=O)[nH]c(=O)c2c1nc(-c1ccc(-c3ccc(Cl)cc3[N+](=O)[O-])o1)n2Cc1ccccc1,-13.8%,2.2%,u,u,u,4.9%
Cc1cc(NC(=S)N(CCN2CCOCC2)Cc2ccccc2F)ccc1Cl,x,2.1%,u,10µM*,-0.7%,2.2%
c1ccc(-c2csc(NNC3=NCCCCC3)n2)cc1,-4.3%,0.8%,u,u,39.8µM*,14.7%
COc1ccc(C(=S)N2CCOCC2)cc1OC(=O)c1ccc(C)cc1,x,x,-9.8%,8.5%,-1.4%,4.3%
Cc1ccsc1C1Nc2ccccc2-c2nc3ccccc3n21 (stereo not drawn),73.7%,2.1%,-25.8%,5.2%,-27.1%,2.9%
COc1cc(NC(=S)N2CCN(C(c3ccccc3)c3ccccc3)CC2)cc(OC)c1,-1.5%,-4.5%,0.4%[0.365 µM],4.47µM*,9.4%,-0.6%
Cc1cccc(OCC(=O)Nc2cc(C)c(O)c(-c3nc4ccccc4o3)c2)c1,0.7%,x,x,x,x,1.0%
COCCCNC(=S)NNC(=S)Nc1ccc(OC)cc1,1.5%,4.0%,-1.4%,-0.7%,50.1µM*,0.6%
COc1ccc(-n2cccc2/C=C/[N+](=O)[O-])cc1,-5.4%,0.2%,u,10µM*,u,-2.5%
O=C1C=CC(=O)N1c1ccccc1N1C(=O)C=CC1=O,x,x,x,x,x,-1.4%
Cc1ccc(NC(=O)CSc2nnc(C)c(=O)[nH]2)cc1,-1.1%,0.3%,x,x,x,1.8%
Cc1cc(OCC(=O)NC(C)(C)C)ccc1Cl,-0.5%,2.3%,6.5%,2.1%,8.6%,4.2%
COc1cccc(-n2c(SCC(=O)Nc3cc(C)on3)nc3ccccc3c2=O)c1,-1.4%,0.8%,3.4%,-1.7%,15.9%,6.5%[38.3 µM]
SMILES,ClpP mod,Epigenetic reg,Gal4-VP16 FLuc,RORgamma inh,Sfp PPTase inh,PINK1 modulator
CC[C@@H](C)[C@H](NC(=O)OC(C)(C)C)c1nnc(S(=O)(=O)Cc2cc(C)ccc2C)o1,0.4%,-5.6%,u,u,u,5.5%
COc1ccc(N2CCN(c3cc(C)c4ccc(C)cc4n3)CC2)cc1,-28.1%,-4.1%,5.0%,17.9%,-7.0%,0.1%
COc1cccc2sc(NNC(=O)C3=COCCO3)nc12,35.5µM*,u,-25.3%,u,-2.3%,29.8%
O=[N+]([O-])c1ccc(N2CCN(C(=S)Nc3ccc(F)cc3)CC2)cc1,x,1.1%,u,u,4.9%,0.6%
S=c1[nH]nc(COc2ccc(Cl)cc2Cl)n1-c1ccccc1,0.7%,x,3.55µM*,-33.0%[1.91 µM],11.0%,-1.4%
O=C(NCC1CCCO1)c1cccc(F)c1 (stereo not drawn),-0.4%,-1.2%,4.5%,10.9%,15.4%,0.7%
COc1ccc(CNC(=O)Cc2csc(Nc3nc(=S)[nH]c4ccccc34)n2)cc1,-2.8%,-1.1%,12.6µM*,1.78µM*,u,4.7%
CN(C)C(CNC(=O)CCc1nc2sc3c(c2c(=O)[nH]1)CCCC3)c1ccccc1 (stereo not drawn),28.2µM*,x,x,x,x,-0.8%
Cc1c(CCO)c(=O)n2c([nH]c3ccccc32)c1C#N,3.6%,x,-9.9%,1.7%,13.5%,-3.4%
CN(C)c1ccc(/C=C/c2ccnc3ccc(-c4ccccc4)cc23)cc1,0.2%,x,x,x,x,27.3%
O=C(Nc1ccccc1F)c1oc2ccccc2c1NC(=O)C12CC3CC(CC(C3)C1)C2,-3.2%,13.9%,x,x,x,2.3%
CCOc1ccc(N2C(=O)CC(Sc3nnnn3-c3ccccc3)C2=O)cc1 (stereo not drawn),x,u,u,3.98µM*,15.8µM*,7.1%
O=C(NC(=S)Nc1c(Cl)ccc2nsnc12)c1ccccc1F,-2.7%,x,-11.5%,1.41µM*,-7.3%,7.9%
O=C1C(Cl)=C(NCC2CCCO2)C(=O)N1C1CCCCC1 (stereo not drawn),0.6%,-1.1%,1.7%,4.9%,39.8µM*,-1.3%
Cc1ccccc1Nc1nc(CSc2nnc(-c3ccoc3C)n2C)cs1,-0.7%,-1.7%,u,u,20µM*,x
Cc1cccc(S(=O)(=O)c2cn(Cc3ccccc3)c3cc(N4CCC(C)CC4)c(F)cc3c2=O)c1,4.8%,3.7%,x,x,x,0.2%
COc1ccccc1CNC(=O)CSc1nc(=O)[nH]c2c1CCC2,-0.9%,0.7%,x,x,x,1.1%
O=C(N/N=C/c1ccccc1[N+](=O)[O-])c1ccc2c(c1)OCCO2,x,6.3%,7.08µM*,3.55µM*,5.1%,6.4%
CCOc1cc2[nH]c(=S)n(C3CC3)c(=O)c2cc1OCC,-1.1%,-3.9%,15.8µM*,4.47µM*,2.2%,2.5%
O=C(O)c1ccc([N+](=O)[O-])c(CS(=O)(=O)c2ccc(Cl)cc2)c1,1.2%,-0.4%,4.9%,-1.6%,-6.6%,-2.0%
